Measurements taken from PubChem BioAssay (NCATS).
Values joined by “and” are separate entries in the source; they are usually repeats but may differ in a detail not shown here. Identical values can stand only once. Values without a mark were called inactive. Inconclusive results are not listed. Some structures have more than one record in an assay (separate samples or runs), and their calls can disagree. Active and inactive are the calls of the source. Unless noted, calls come from the whole dose curve.

Biological target: Alpha-galactosidase (Coffea arabica) (UniProt Q42656)
Sequence (Q42656 whole entry, looked up): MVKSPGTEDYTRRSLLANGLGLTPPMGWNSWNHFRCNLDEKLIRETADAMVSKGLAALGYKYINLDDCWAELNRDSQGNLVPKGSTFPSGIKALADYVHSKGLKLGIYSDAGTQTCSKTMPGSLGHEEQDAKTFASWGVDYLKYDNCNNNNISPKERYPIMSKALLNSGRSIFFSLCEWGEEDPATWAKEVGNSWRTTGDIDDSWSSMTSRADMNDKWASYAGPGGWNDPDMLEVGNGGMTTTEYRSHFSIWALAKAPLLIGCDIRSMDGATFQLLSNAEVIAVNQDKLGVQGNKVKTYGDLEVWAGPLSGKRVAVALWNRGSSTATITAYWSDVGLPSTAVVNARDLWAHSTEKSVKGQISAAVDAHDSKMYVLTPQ
Experiment: Counterscreen for Glucocerebrosidase Inhibitors: qHTS Assay for Coffee Bean alpha-Galactosidase at pH 5.9 (AID 998; active = well fitted curve in the direction sought with a large enough effect; inactive = no such curve, though single readings can be large or run the other way;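 note: plate controls were uninhibited enzyme for no effect and no-enzyme basal signal for full effect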)
Settings: coffee bean alpha-galactosidase enzyme assay; series mostly up to 76.9 µM; activity, negative = inhibition: at the top concentration
Summary of the method: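 Enzyme 2 nM + cpd (0.7 nM–77 uM titration) + 4-MU-alpha-Gal 80 uM, pH 5.9 citrate/Tween-20, RT 20 min, NaOH/glycine stop pH 10, fluor 365/440. Normalized to no-enzyme and full-activity controls; Hill-fit AC50.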

| Structure (SMILES) | activity, negative = inhibition [%] | outcome |
| --- | --- | --- |
| CN1C[C@H](CNC(=O)OCc2ccccc2)C[C@@H]2c3cccc4c3c(cn4C)C[C@H]21 | -3 |  |
| CC(=O)[C@H]1CC[C@H]2[C@@H]3CC[C@H]4C[C@H](O)CC[C@]4(C)[C@H]3C(=O)C[C@]12C | 1.16 |  |
| NCC1(CC(=O)O)CCCCC1 | -1.76 |  |
| Cc1ccc(S(=O)(=O)N[C@@H](CCCCN)C(=O)CCl)cc1 | -2.89 |  |
| CC(C)C(=O)Nc1ccc([N+](=O)[O-])c(C(F)(F)F)c1 | 0.672 |  |
| CCCC(C)(COC(N)=O)COC(=O)NC(C)C (configuration not stated) | -2.26 |  |
| O=c1c(O)c(-c2ccc(O)c(O)c2)oc2cc(O)cc(O)c12 | 0.129 |  |
| Cc1ncc(CNC(=O)N(CCCl)N=O)c(N)n1 | 0.298 |  |
| O=c1[nH]c2ccccc2n1CCCN1CCC(n2c(=O)[nH]c3cc(Cl)ccc32)CC1 | 1.03 |  |
| Nc1ccncc1 | -1.71 |  |
| c1ccc(C2CC2)c(OCC2=NCCN2)c1 | 0.695 |  |
| Cc1cccc(C)c1NC1=NCCCS1 | 2.69 |  |
| CCCN1CCC[C@@H]2Cc3[nH]ncc3C[C@H]21 |  | inactive |
| CNCCCN1c2ccccc2CCc2ccccc21 | -0.377 |  |
| COc1ccccc1N1CCNCC1 | 4.14 |  |
| CCn1cc(C(=O)O)c(=O)c2ccc(C)nc21 | -0.0067 |  |

Test system: not listed separately
Experiment: Validation of Assay for Modulators of Lamin A Splicing (AID 1459; active = well fitted curve in the direction sought with a large enough effect in the signal ratio; the % refers to the signal ratio;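 note: cells exposed to compound for two days before reading; 0% is about no effect; ratio rise marks activators and ratio drop marks inhibitors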)
Settings: Lamin A splicing dual RFP/GFP fluorescence reporter; series mostly up to 9.22 µM; ratio change, both ways: at the top concentration
Summary of the method: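 Readout: ratio of GFP (500-530 nm) to RFP (575-640 nm) total object intensity by 488 nm laser-scanning cytometry after 48 hrs. Cells were HeLa S3 clones carrying lamin A-EGFP minigene plus DsRed2 viability reporter; vehicle 0.5% DMSO final.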

| Structure (SMILES) | ratio change, both ways [%] |
| --- | --- |
| O=C1NCN(c2ccccc2)C12CCN(CC1COc3ccccc3O1)CC2 (configuration not stated) | -6.44 |
| CC(=O)[C@H]1CC[C@H]2[C@@H]3CC[C@H]4C[C@H](O)CC[C@]4(C)[C@H]3C(=O)C[C@]12C | -3.49 |
| Cc1cccc(C)c1NC1=NCCCS1 | -6.09 |
| COc1ccccc1N1CCNCC1 | 3.84 |
| CCn1cc(C(=O)O)c(=O)c2ccc(C)nc21 | -11.3 |

Test system: not listed separately
Experiment: qHTS Assay for Lipid Storage Modulators (AID 1519); note: % is set by controls: 0 for no effect and ±100 for the full control effect
Settings: Drosophila S3 cells, BODIPY lipid droplet/cell ratio, laser cytometry; at 25.7 µM (top of the series); cells loaded with oleic acid
Summary of the method: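 Cells seeded at 5,000 per well were treated with compounds over a concentration series and loaded with oleic acid (400 uM, as added). Lipid droplet fluorescence (488 nm excitation, 500-530 nm channel) was read by laser-scanning cytometry and normalized to 20 uM Triacsin C.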

| Structure (SMILES) | activity change, negative = inhibition [%] |
| --- | --- |
| O=P1(NCCCl)OCCCN1CCCl (configuration not stated) | -0.105 |
| NCC1(CC(=O)O)CCCCC1 | -2.01 |
| CC(C)C(=O)Nc1ccc([N+](=O)[O-])c(C(F)(F)F)c1 | -0.701 |
| O=c1[nH]c2ccccc2n1CCCN1CCC(n2c(=O)[nH]c3cc(Cl)ccc32)CC1 | 0.586 |
| O=[N+]([O-])c1cc([As](=O)(O)O)ccc1O | 0.724 |
| Cc1cccc(C)c1NC1=NCCCS1 | 0.794 |
| CCCN1CCC[C@@H]2Cc3[nH]ncc3C[C@H]21 | -0.566 |
| CNCCCN1c2ccccc2CCc2ccccc21 | -4.5 |
| CCn1cc(C(=O)O)c(=O)c2ccc(C)nc21 | 1.82 |

Same assay, conditions: Drosophila S3 cells, BODIPY lipid droplet/cell ratio, laser cytometry; at 57.5 µM (top of the series); cells loaded with oleic acid

| Structure (SMILES) | activity change, negative = inhibition |
| --- | --- |
| CC(C)=CCOc1c2occc2cc2ccc(=O)oc12 | 17.7% |
| NCC(O)c1ccc(O)cc1 (configuration not stated) | 5.18% |
| O=C1NCN(c2ccccc2)C12CCN(CC1COc3ccccc3O1)CC2 (configuration not stated) | 1.66% |
| CN1C[C@H](CNC(=O)OCc2ccccc2)C[C@@H]2c3cccc4c3c(cn4C)C[C@H]21 | 1.3% |
| CC(CCc1ccccc1)NC(C)C(O)c1ccc(O)cc1 (configuration not stated) | 1.71% |
| CC(=O)[C@H]1CC[C@H]2[C@@H]3CC[C@H]4C[C@H](O)CC[C@]4(C)[C@H]3C(=O)C[C@]12C | -2.01% |
| NCC1(CC(=O)O)CCCCC1 | 1.35% |
| CC[N+]1(C)CCCC(OC(=O)C(O)(c2ccccc2)c2ccccc2)C1 (configuration not stated) | 8.59% |
| CNCCC(Oc1ccc(C(F)(F)F)cc1)c1ccccc1 (configuration not stated) | 1.75% |
| Cc1ccc(S(=O)(=O)N[C@@H](CCCCN)C(=O)CCl)cc1 | -0.107% |
| CC(C)C(=O)Nc1ccc([N+](=O)[O-])c(C(F)(F)F)c1 | 9.96% |
| CCCC(C)(COC(N)=O)COC(=O)NC(C)C (configuration not stated) | 3.44% and -3.03% |
| O=c1c(O)c(-c2ccc(O)c(O)c2)oc2cc(O)cc(O)c12 | 8.54% |
| Cc1cc2c(C(C)C)c(O)c(O)c(C=O)c2c(O)c1-c1c(C)cc2c(C(C)C)c(O)c(O)c(C=O)c2c1O | -15.2% |
| NCCc1cc(O)c(O)cc1O | 7.71% |
| CC(C)=CC1C(C(=O)OCc2cccc(Oc3ccccc3)c2)C1(C)C (configuration not stated) | 8.71% |

| Structure (SMILES) | activity change, negative = inhibition |
| --- | --- |
| Cc1ncc(CNC(=O)N(CCCl)N=O)c(N)n1 | 4.94% |
| CCC1(C2=NCCN2)Cc2ccccc2O1 (configuration not stated) | -1.14% |
| c1ccc2c(c1)OCC(C1=NCCN1)O2 (configuration not stated) | 0.671% |
| CCC(COC(=O)c1cc(OC)c(OC)c(OC)c1)(c1ccccc1)N(C)C (configuration not stated) | 6.16% |
| O=c1[nH]c2ccccc2n1CCCN1CCC(n2c(=O)[nH]c3cc(Cl)ccc32)CC1 | 4.6% and -5.66% |
| Nc1ccncc1 | -5.36% and 3.03% |
| O=[N+]([O-])c1cc([As](=O)(O)O)ccc1O | 3.89% |
| c1ccc(C2CC2)c(OCC2=NCCN2)c1 | 8.25% |
| Cc1cccc(C)c1NC1=NCCCS1 | 0.68% |
| CCCN1CCC[C@@H]2Cc3[nH]ncc3C[C@H]21 | -0.922% |
| CC(C)CC(N(C)C)C1(c2ccc(Cl)cc2)CCC1 (configuration not stated) | 0.545% |
| CN(C)CCN(C)CCc1ccc(Cl)c(Cl)c1 | -1.09% |
| Cc1ccc(-c2nc3ccc(C)cn3c2CC(=O)N(C)C)cc1 | 1.62% |
| CNCCCN1c2ccccc2CCc2ccccc21 | 0.465% |
| Oc1cccc2cccnc12 | 3.44% |
| COc1ccccc1N1CCNCC1 | 3.26% and 0.382% |
